Test results from PubChem BioAssay AID1578 (Sanford-Burnham Center for Chemical Genomics, 2009).
Hit rate of the full screen: of about 290,000 compounds, about 3,000 (1%) were called active. No stated cut-off is given here; in the data, active means inhibition mostly above about 36% (no sharp cut-off); inactive means mostly below about 34%. Only a selection was taken, and actives are over-represented in it overall.

Experiment: inhibition of NOD1-driven NF-kB reporter – cell-based, luminescence, uHTS, primary screen (AID 1578);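 further: HEK-293T reporter cells stimulated with the NOD1 agonist gamma-tri-DAP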
Settings: NOD1-driven NF-kB luciferase reporter cells, at 4 µM, hits give high values

inhibition, active:
COc1ccc(Oc2cnc3ccccc3n2)cc1 60.3%, O=C(Nc1nc2ccccc2[nH]1)c1ccccc1F 77.3%, COc1ccc(S(=O)(=O)NCc2ccc(C(=O)O)cc2)cc1 40.7%, CC(Sc1nc(N)c2c3c(sc2n1)CSC(C)(C)C3)C(=O)Nc1ccccc1 (stereo not drawn) 66.5%, COc1cccc2cc(-c3cc(=O)oc4cc(C)c(OCC(C)=O)cc34)oc12 71.3%, COc1ccc(C(=O)O/N=C(\N)c2ccccn2)cc1 84.1%, Brc1ccc(CNCC2CCCO2)cc1 (stereo not drawn) 64.4%, CCOc1cc(NC(=O)CCl)c(OCC)cc1NC(=O)CCl 71.2%, CNC(=S)N(CCc1c(C)[nH]c2ccc(Cl)cc12)Cc1cccnc1 46.2%, COc1ccc2[nH]c(=O)c(CN(CC3CCCO3)C(=S)Nc3cccc(C)c3)cc2c1 (stereo not drawn) 46.6%, CC[n+]1c(/C=C/c2c[nH]c3ccccc23)ccc2cc(C)ccc21 79.9%, O=S(=O)(C/C(=C/CO)S(=O)(=O)c1ccccc1)c1ccccc1 100%, O=C(c1ccc(-c2nc3ccccc3s2)s1)N1CCOCC1 82.9%, O=C(Nc1cccc(Cn2cccn2)c1)c1cc2c(s1)CCCC2 34.5%, Clc1ccc2nnnc(-c3ccccc3)c2c1 63.1%, CC1(C)CC(=O)c2sc(NC(=O)CCS(=O)(=O)c3ccccc3)nc2C1 71%, Cn1c(=O)c2[nH]c(COc3ccc(C(C)(C)C)cc3)nc2n(C)c1=O 34.1%, O=NN(CCc1ccncc1)c1ccc(OCc2ccccc2)cc1 43.7%, COC(=O)C1=C(C)Nc2c(c(=O)n(C)c(=O)n2C)C1c1ccncc1 (stereo not drawn) 68.6%

inhibition, inactive:
CC(CCc1ccccc1)NC(=O)Cn1cccc1C(=O)c1ccccc1 (stereo not drawn) -9.7%, Cc1ccc2nc(NC(=O)COC(=O)c3ccccn3)sc2c1 -22%, O=C(COc1ccccc1CNCc1ccccc1)Nc1ccccc1 -69.5%, Cc1ccc(NC(=O)Nc2nnc(CSCCOc3ccc(Cl)cc3)s2)cc1 -1.1%, COc1ccc(S(=O)(=O)Nc2nc3ccccc3nc2Nc2ccc3c(c2)OCO3)cc1 7%, CN(C(=O)COc1ccccc1C(=O)NCCc1ccccc1)c1ccccc1 -33.9%, N#C/C(=C\c1ccccc1[N+](=O)[O-])C(=O)NCc1ccccc1 -5%, COc1nc(N/N=C/c2ccc(C)cc2)nc(N2CCCCC2)n1 -27.3%, Nc1cc(-c2ccc(Br)cc2)nc2cc(-c3ccccc3)nn12 -10.5%, O=C(NC(c1ccccc1)c1ccccc1)c1cccc(S(=O)(=O)NCc2ccccc2)c1 -4.9%, Cc1csc(=O)n1CC(=O)OCC(=O)Nc1cc(Cl)ccc1[N+](=O)[O-] -34.9%, Cc1ccc(COc2ccsc2C(=O)NNC(N)=S)cc1 -29.4%, O=C(O)CCC(=O)Nc1cccc(-c2nnc(-c3ccccc3)o2)c1 15.5%, C/C(=N\NC(=O)c1cc(C)nc2ccccc12)c1ccco1 -18.1%, COc1ccc(C(=O)O)cc1NC(=S)NC(=O)Cc1ccc(Cl)cc1 -11.2%, CC(=O)Nc1nc(-c2ccccc2)c(-c2ccccc2)o1 -5.3%, COc1cc(OC)cc(C(=O)Nc2cccc(NC(=O)c3ccccc3)c2)c1 2.4%, COCC(C)n1c(SC(C)C(=O)NC2CCCCC2C)nc2ccccc2c1=O (stereo not drawn) -27.1%, Cc1ccc(NC(=O)c2ccc(CN3CCc4ccccc4C3)cc2)cc1 42.4%, COc1ccc(CNC(=O)C2(CC(=O)NC(C)(C)C)CCCC2)cc1 4.9%, CS(=O)(=O)c1ccc2nc(NC(=O)c3ccc(NS(=O)(=O)c4ccc(F)c(F)c4)cc3)sc2c1 -2.4%, O=C(N/N=C/c1ccc(Cl)cc1)c1sccc1OCc1ccc(F)cc1 -25.8%, COC(=O)CN1C(=O)C2(C(C#N)=C(N)Oc3ccccc32)C2=C1CC(C)(C)CC2=O (stereo not drawn) 1.7%, Cc1ccc(-c2ccc(/C=C(\C#N)C(N)=S)n2C)cc1 -19.8%, CC(OC(=O)c1ccccc1O)C(=O)Nc1ccc(Cl)cn1 (stereo not drawn) -43.7%, CCN1CCN(CCOCCOc2ccccc2-c2ccccc2)CC1 -24.4%, COc1ccccc1-n1nnnc1S(=O)(=O)Cc1ccc(Cl)cc1 102%, CCOC(=O)c1c(NC(=O)C(=O)N/N=C/c2ccc(OCC)cc2)sc2c1CCCCC2 -14.4%, COc1ccc(-c2cc3nc[nH]c(=O)c3s2)cc1 -1.7%, CCOc1ccc2nc(NC(=O)CSc3nc4cccnc4n3C)sc2c1 -1%, CCS(=O)(=O)c1ccc2c(c1)N(S(C)(=O)=O)CC(C(=O)NCc1ccccc1OC)O2 (stereo not drawn) 10.4%, N=C1C(c2nc3ccccc3s2)=C(O)CN1NC(=O)c1ccccc1[N+](=O)[O-] -23%, Cc1cc(C)c(NC(=S)N(CCCN2CCN(C)CC2)Cc2cccs2)c(C)c1 -25.1%, COc1ccc(CC(=O)Oc2ccc(F)cc2)cc1 -9.7%, Cc1cc(C)nc(N/N=C/c2ccccc2OCc2ccccc2)n1 -24.5%, O=C(c1cccnc1)N1CCc2ccccc2C1 -0.9%, Clc1ccc(CN2CCc3c([nH]c4ccccc34)C2)cc1Cl -1.2%, O=C(/C=C/c1ccc(OC(F)F)cc1)Nc1cccc(S(=O)(=O)NC2=NCCCCC2)c1 -43.6%, CC1Oc2ccccc2N(CC(=O)NCc2ccc3c(c2)OCO3)C1=O (stereo not drawn) -48.9%, CC(C)(C)C(=O)NC1(C(F)(F)F)NC(=O)N(c2ccccc2F)C1=O (stereo not drawn) 2.6%, CC1=C(C(=O)OCc2ccccc2)C(c2ccc(Cl)cc2)NC(=O)N1C (stereo not drawn) -1.2%, Cc1ccc(CNC(=O)CCS(=O)(=O)Cc2ccc(C)cc2)cc1 15.8%, CN1c2ccsc2/C(=N/Nc2ccc(F)cc2)CS1(=O)=O -1.7%, Cn1c2ccccc2c(=O)c2ccc(C#CC3(N)CCCCC3)cc21 30.6%, COc1ccc(-c2cn(-c3ccc(Br)cc3)c3[n+]2CCS3)cc1 -4.3%, NC(=O)Nc1ccc(C(=O)OCC(=O)N(Cc2ccccc2)C2CCS(=O)(=O)C2)cc1 (stereo not drawn) -20.7%, Nc1nc(NCC(=O)O)nc(NCc2ccccc2)c1[N+](=O)[O-] -13.3%, CC(=O)Nc1nc2c(ccc3ccccc32)s1 -38%, CC1(c2cc([N+](=O)[O-])cc([N+](=O)[O-])c2)CC(C)(C)N(C(=O)c2ccccc2)c2ccccc21 (stereo not drawn) 4.5%, Cc1c(C)n(CC(O)CN(CCO)CCO)c2ccccc12 (stereo not drawn) -21.9%, O=C(CN1CCN(S(=O)(=O)N2CCCCCC2)CC1)Nc1ccc(Br)cc1 -32.9%, COC(=O)c1ccc2nc(NC(=O)C(C)(C)C)sc2c1 35.8%, Cc1ccc(/C=[N+](/[O-])C2SC(=S)N(C)C2(C)C)cc1 (stereo not drawn) -10.5%, CC(=O)Nc1cccc(NC(=O)CSc2nc3ccccc3o2)c1 43.3%, Cc1ccc(O)c(C=Nc2cc(C)ccc2O)c1 -25.5%, CC1=CC(C)(C)N(C(=O)CN2C(=O)c3ccccc3C2=O)c2ccccc21 -18.1%, CCOc1ccc(N/C(=N/c2nc(C)cc(C)n2)NC(C)=O)cc1 -12%, CC(C)(C)NC(=O)CSc1nc2scc(-c3ccccc3)c2c(=O)[nH]1 25.7%, C=CCN1C(=O)C(CC(=O)O)SC1=Nc1ccc(C)cc1 (stereo not drawn) -23.8%, Cc1ccc(OCCCn2cc(C#N)c3ccccc32)cc1 26.6%, CC1Cc2ccccc2N1CC(=O)NC(=O)NCc1ccco1 (stereo not drawn) -5.2%, FC(F)(F)c1ccccc1NC(=S)NN1CCOCC1 -11.5%, COc1ccc2sc(NC(=O)CC(C)C)nc2c1 -66.7%, Cc1cc(C)cc(NC(=O)CSc2nc(CSc3ccc(Cl)cc3)cc(=O)[nH]2)c1 8.6%, CCOC(=O)c1ccc(NC(=S)NCCc2ccccc2F)cc1 -22.7%, Cc1ccc(S(=O)(=O)N2CCN(C(=O)CSC3CCCC3)CC2)c(C)c1 -8.8%, c1ccc(Cc2nnc(Sc3ccccc3)c3ccccc23)cc1 40.8%, CCOC1(OCC)C(c2ccc(Cl)cc2)C(C#N)(C#N)C1(OCC)OCC (stereo not drawn) -5.8%, COc1cc2c(cc1OC)C(C1C(=O)CCCC1=O)N(C(=O)CCl)CC2 (stereo not drawn) -8%, COc1ccc(C(=O)/C=C/c2cccc(OCc3ccccc3)c2)cc1CSCC(=O)O 11.8%, Cc1ccc2c(Cl)cc(Cl)c(OCC(=O)N(C(C)C)C(C)C)c2n1 -3.8%, Cc1ccc2c(c1)[nH]c1c(N3CCN(Cc4ccc5c(c4)OCO5)CC3)ncnc12 58.5%, Cc1ccc(S(=O)(=O)N2CCCCC2)cc1NC(=O)CSc1ncnc2ccccc12 58.7%, COc1ccccc1OCCNC(=O)c1cc(SC)ccc1Cl -20.2%, Cc1ccc2nc(Cl)c(/C=C/C(=O)c3ccco3)cc2c1 -0.1%, Oc1c(Br)cc(/C=N/n2c(-c3ccccc3)n[nH]c2=S)c(Br)c1O -1.1%, CCC(NC(=O)NNC(=O)c1ccncc1)(C(F)(F)F)C(F)(F)F -3.5%, c1ccc(COc2cccc(CNCc3cccs3)c2)cc1 -31.8%, N#C/C(=C(/O)CN1CCOCC1)c1nc(-c2ccccc2)cs1 -15.4%
